Screening data deposited in PubChem by National Center for Advancing Translational Sciences (NCATS).
Compounds with a hit are over-represented: about 11% of the library has one in this group of screens.
Pf growth 96h: P. falciparum growth inhibition at 96 hours; P. falciparum luciferase reporter growth, 96 h; Potency, µM (series often up to 28.7 µM), without a hit: at the highest dose activity change, negative = inhibition, usual class: inhibitors; 320,000 tested, 6.9% active
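Two-generation exposure (96 h) targets delayed-death phenotype. Reporter parasites carrying integrated firefly luciferase, in red cells at 2% hematocrit and 0.05% parasitemia final, kept at 37 C, 5% CO2; luminescence loss indicates inhibition.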
Pf growth 48h: P. falciparum growth inhibition at 48 hours (one generation). 310,000 tested, 5.9% active. P. falciparum luciferase growth in erythrocytes, 48 h. Potency, µM (doses to about 28.7 µM), inactives show at the highest dose activity change, negative = inhibition, hits mostly inhibitors
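Parasite viability was followed by luminescence of a genomically integrated firefly luciferase. Cultures held 0.1% parasitemia at 2% hematocrit (final), incubated under 5% CO2 at 37 C.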
AmpC inh no detg: inhibitors of E. coli AmpC beta-lactamase without detergent | P00811 | AmpC nitrocefin hydrolysis, absorbance 480 nm, 0.0001% Triton | Potency, µM (top dose mostly 57.1 µM), for inactives: at the top dose activity change, negative = inhibition, actives largely listed as inhibitors | 330,000 tested, 0.52% active | AID 485341;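 further: plate controls were no compound for no effect and no enzyme for full effect; nearly all actives have a fitted effect of over 20% in size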
Target sequence (P00811 whole entry, looked up): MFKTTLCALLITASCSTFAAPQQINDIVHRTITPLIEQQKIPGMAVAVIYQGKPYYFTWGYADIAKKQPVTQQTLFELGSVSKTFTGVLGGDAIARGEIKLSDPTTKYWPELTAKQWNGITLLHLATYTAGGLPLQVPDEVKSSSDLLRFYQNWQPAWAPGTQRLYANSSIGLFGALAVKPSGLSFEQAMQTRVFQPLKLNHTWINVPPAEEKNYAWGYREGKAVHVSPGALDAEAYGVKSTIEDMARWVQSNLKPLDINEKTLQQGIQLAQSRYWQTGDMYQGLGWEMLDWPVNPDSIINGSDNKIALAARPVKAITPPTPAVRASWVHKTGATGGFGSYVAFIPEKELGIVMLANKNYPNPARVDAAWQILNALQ
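20 mM phosphate pH 7.0 + 0.01% (detergent screen) or 0.0001% Triton X-100; 5.3 nM AmpC reagent; cpd preinc 15 min RT; nitrocefin (800 uM stock) to start; A480 q20 s × 4 min; Activity was normalised to no-enzyme and no-compound control wells.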
AMA1 RON2 block: inhibitors of Plasmodium falciparum AMA1-RON2 interaction; Potency, µM (titrated, usually from 58.2 µM), for the others: at the highest dose activity change, negative = inhibition, hits mostly inhibitors; AlphaScreen AMA1-biotinylated RON2 peptide binding; 360,000 tested, 0.2% active;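 further: 0% = vehicle wells and -100% = peptide control; nearly all actives have a fitted effect of over 45% in size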
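AMA1 (3D7) with his tag at 25 nM final met compounds first, then biotinylated RON2 peptide at 25 nM; detection used donor plus acceptor beads, 10 µg/mL apiece, read by AlphaScreen after 30 min at room temperature.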
AmpC detergent: inhibitors of E. coli AmpC beta-lactamase with detergent. 370,000 tested, 0.041% active. AmpC hydrolysis of nitrocefin, absorbance 480 nm, 0.01% Triton. Potency, µM (titrated, usually from 114 µM), inactives show at the highest dose activity change, negative = inhibition, hits mostly inhibitors. P00811;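 further: 0% = no-compound wells and -100% = no-enzyme wells; nearly all actives have a fitted effect of over 25% in size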
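AmpC (5.3 nM in the dispensed reagent) in 20 mM phosphate pH 7.0 with 0.01% (detergent screen) or 0.0001% Triton X-100 was preincubated with compounds for 15 min at room temperature. Nitrocefin was then added from an 800 uM solution, and hydrolysis was followed at 480 nm.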
HCV inh: inhibitors of hepatitis C virus infection; Huh7.5.1 HCVcc-Cre infection, luciferase reporter, 44 h; Potency, µM (series often up to 41.8 µM), without a hit: at the top dose activity change, negative = inhibition, usual class: inhibitors; AID 651820; 340,000 tested, 3.4% active
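Luciferase read-out (15 sec integration) after a 15 min room-temperature substrate step quantifies HCVcc-Cre infection. Cells, 1,000 per well, had compound added 4 h post-plating, then virus at ~0.5 moi, and were cultured 44 h.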
The depositor's hits bear a star. The call rests on the fitted dose curve; in most records, active means well fitted curve in the direction sought with a large enough effect; inconclusive means small, poorly fitted or top-dose-only effect, or another doubt; inactive means no such curve, though single readings can be large; an effect the other way counts as inactive or inconclusive. Unless noted, on the % scale 0 is the no-effect control and ±100 the full control effect; potency means the concentration at half of the fitted maximal effect.

NCC12CC3CC(C1)CC(c1ccc(Br)cc1)(C3)C2 was read as Pf growth 96h 8.2%, Pf growth 48h 0.0%, AmpC inh no detg 17.6%, AMA1 RON2 block -8.9%, AmpC detergent -5.1% and HCV inh 12.6µM*.
CCN1CCN(C(C(=O)NC2CCCC2)c2ccc(Cl)cc2)CC1 (stereo not drawn) was read as Pf growth 96h 11.7µM*, AmpC inh no detg -2.4%, AMA1 RON2 block 0.3%, AmpC detergent -10.0% and HCV inh 3.3%.
`CN(C)c1ccc(C(CC(=O)c2ccccc2)C2CCCCC2=O)cc1` (stereo not drawn) gave Pf growth 96h 10.4µM*, Pf growth 48h 0.8%, AmpC inh no detg -11.7%, AMA1 RON2 block inconclusive, AmpC detergent -1.3% and HCV inh 13.0%.
C[C@]12CCC(=O)C=C1CCC1C2CC[C@@]2(C)C1CCC21OCCO1 (stereo partly drawn) was read as AmpC inh no detg 43.0%, AMA1 RON2 block 19.6% and HCV inh -9.5%.
Screening CN1C(=O)C2(c3ccccc31)N(C)CC(c1ccccc1)C21SC(=S)N(Cc2ccco2)C1=O (stereo not drawn) returned Pf growth 96h 14.7µM*, Pf growth 48h 1.31µM*, AmpC inh no detg -6.8%, AMA1 RON2 block -19.8%, AmpC detergent -16.4% and HCV inh 10µM*.
For C=CCn1c(SCC(=O)Nc2cccc3ccccc23)nc(O)c(CC)c1=O the results were Pf growth 96h 9.28µM*, AmpC inh no detg -31.0%, AMA1 RON2 block -3.7%, AmpC detergent 2.4% and HCV inh 6.3%.
Screening Cc1ccc(-n2cc(CN3CCN(Cc4nccn4C)CC3)c(-c3ccc(F)cc3)n2)cc1 returned Pf growth 96h inconclusive, Pf growth 48h 6.57µM*, AmpC inh no detg 226.3%, AMA1 RON2 block 13.8%, AmpC detergent 5.0% and HCV inh inconclusive.
Screening COc1ccc2c(c1)-c1c(sn(-c3ccc(OC)c(OC)c3)c1=S)C(C)(C)N2 returned Pf growth 96h 10.4µM*, Pf growth 48h inconclusive, AmpC inh no detg 1.7%, AMA1 RON2 block inconclusive, AmpC detergent inconclusive and HCV inh 2.51µM*.
Cc1cc([N+](=O)[O-])cc(C)c1OCC(=O)N/N=C/c1ccc(OC(=O)c2ccccc2)cc1 was read as Pf growth 96h 2.08µM*, Pf growth 48h inconclusive, AmpC inh no detg 53.4%, AMA1 RON2 block -14.1%, AmpC detergent -2.1% and HCV inh -1.6%.
For Cc1ccc(CNC(=O)COCc2cc(-c3cccs3)on2)cc1 the results were AmpC detergent 20.8%.
`CC1CCc2c(sc3nc(CN4CCOCC4)nc(NS(=O)(=O)c4cccc([N+](=O)[O-])c4)c23)C1` (stereo not drawn) gave Pf growth 96h 13.1µM*, AmpC inh no detg 142.4%, AMA1 RON2 block 37.8%, AmpC detergent 2.4% and HCV inh -12.6%.
For O=C(OCc1cc(=O)n2nc(C3CCCCC3)sc2n1)c1ccc(F)cc1 the results were AmpC detergent 17.3%.
CCn1cc(C(=O)NCc2ccccc2)c(=O)c2cc(F)c(N3CCN(C(=O)c4ccco4)CC3)cc21 was read as Pf growth 96h 1.65µM*, AmpC inh no detg 153.1%, AMA1 RON2 block 2.5%, AmpC detergent -6.3% and HCV inh 11.2µM*.
`COc1ccc(NC(=O)CC(C)n2nc(C)cc2C)cc1Cl` (stereo not drawn) gave AmpC detergent 20.5%.
Screening CC1CCC2C(=O)N(c3cccc(C(=O)Nc4ccccc4Cl)c3)C(=O)C2C1 (stereo not drawn) returned Pf growth 96h 11.7µM*, Pf growth 48h -14.5%, AmpC inh no detg -21.1%, AMA1 RON2 block 12.5%, AmpC detergent -12.0% and HCV inh 25.7%.
CCOc1ccc(N(C)S(=O)(=O)c2cc(-c3cc(C)no3)ccc2CC)cc1 was read as Pf growth 96h -18.8%, Pf growth 48h 11.7µM*, AmpC inh no detg 5.4%, AMA1 RON2 block 16.6%, AmpC detergent 1.4% and HCV inh inconclusive.
Screening Cc1cccn2c(=O)c3cc(C(=O)NC4CCCC4)c(=N)n(CCCN4CCOCC4)c3nc12 returned Pf growth 96h 13.7%, Pf growth 48h 2.33µM*, AmpC inh no detg 57.9%, AMA1 RON2 block 16.3%, AmpC detergent 0.0% and HCV inh -19.5%.
For C(C#CCCCCCCCCC[n+]1ccccc1)#CCCCCCCCCC[n+]1ccccc1 the results were Pf growth 96h 0.0928µM*, Pf growth 48h 0.294µM*, AmpC inh no detg 199.2%, AMA1 RON2 block -16.0%, AmpC detergent -6.7% and HCV inh inconclusive.
For COc1ccc(CNC(=O)Cc2csc3nc(-c4ccc(C)cc4)cn23)cc1 the results were AmpC detergent 2.6%.
`COc1ccc(CNC(=O)c2noc(C(C)C)c2[N+](=O)[O-])cc1` gave Pf growth 96h 1.85µM*, Pf growth 48h -9.0%, AmpC inh no detg -23.9%, AMA1 RON2 block 1.5%, AmpC detergent -5.7% and HCV inh -1.3%.
CC1C/C(=C/c2ccccn2)C(=O)/C(=C/c2ccccn2)C1 (stereo not drawn) was read as Pf growth 96h inconclusive, Pf growth 48h 2.62µM*, AmpC inh no detg 15.6%, AMA1 RON2 block 3.7%, AmpC detergent -6.8% and HCV inh 2.24µM*.
For CCOc1ccc2oc(C(=O)N(C)CCc3ccc(OC)c(OC)c3)c(C)c2c1 the results were Pf growth 96h inconclusive, Pf growth 48h inconclusive, AmpC inh no detg 51.6%, AMA1 RON2 block 6.7%, AmpC detergent inconclusive and HCV inh inconclusive.
Screening COc1ccc(OC)c(CNC(=O)C2CCCCN2S(=O)(=O)c2ccc(F)cc2)c1 (stereo not drawn) returned AmpC detergent -3.9%.
Screening O=C(Nc1ccc2c(c1)OCCO2)c1cccnc1Oc1ccc(Cl)cc1 returned Pf growth 96h 13.9%, Pf growth 48h -4.3%, AmpC inh no detg -6.0%, AMA1 RON2 block -26.6%, AmpC detergent -0.4% and HCV inh -8.1%.
`COc1ccc(CN2CCCC(CO)(Cc3ccc(F)cc3F)C2)cc1` (stereo not drawn) gave Pf growth 96h 10.4µM*, Pf growth 48h -17.1%, AmpC inh no detg -8.9%, AMA1 RON2 block 7.5%, AmpC detergent -3.3% and HCV inh 0.9%.
CCOc1ccccc1NC(=O)c1sc2nc3n(c(=O)c2c1C)CCCCC3 was read as AmpC detergent 15.0%.
